Test results from PubChem BioAssay AID2284123 (EPA ToxCast).
The source made the active and inactive calls. The calls were made as follows: active = hit-call score of the fitted dose curve at least 0.9, where 1 is the maximum; inactive = score below 0.9.

These molecules were tested against human PDE10A2 Phosphodiesterase, PDE10A (gene 10846) (UniProt Q9Y233) (assay: ERF_FR_ENZ_hPDE10A: Eurofins (ERF) Enzymatic LeadHunter Assay for human PDE10A2 Phosphodiesterase).
Procedure: ERF_FR_ENZ_hPDE10A is a biochemical, single-readout assay that uses extracted gene-proteins in a cell-free assay. Measurements were taken 0.33 hour after chemical dosing in a 96-well plate. See PDE10A2 Human Phosphodiesterase Enzymatic Assay, Cerep.ERF_FR_ENZ_hPDE10A is an assay component calculated from the ERF_FR_ENZ_hPDE10A assay. It is designed to measure enzyme activity using a type of enzyme reporter as detected by scintillation counting with radiometry technology.Data from the assay component ERF_FR_ENZ_hPDE10A was analyzed at the assay endpoint, ERF_FR_ENZ_hPDE10A, in the positive analysis fitting direction relative to DMSO as the negative control and baseline of activity. Using a type of enzyme reporter, loss-of-signal activity can be used to understand changes in enzymatic activity as they relate to gene PDE10A. To generalize the intended target to other relatable targets, this assay endpoint is annotated to the phosphodiesterase intended target family, where the subfamily is cyclic nucleotide signaling.
Human cells are incubated for 20 minutes at room temprature with [3H]cAMP + cAMP (0.2uM) as sunstrate and Papaverine as control inhibitor. Test Sample Requirements: Minimum for 1) Screen: 60 ul of 10 mM stock -OR- 1 mg (pre-weighed) for 10 uM final testing. 2) Dose Response: 90 ul of 10 mM stock -OR- 1 mg (pre-weighed) for a top concentration at 10 uM.

human PDE10A2 Phosphodiesterase, PDE10A (gene 10846), sequence (Q9Y233 whole entry, looked up): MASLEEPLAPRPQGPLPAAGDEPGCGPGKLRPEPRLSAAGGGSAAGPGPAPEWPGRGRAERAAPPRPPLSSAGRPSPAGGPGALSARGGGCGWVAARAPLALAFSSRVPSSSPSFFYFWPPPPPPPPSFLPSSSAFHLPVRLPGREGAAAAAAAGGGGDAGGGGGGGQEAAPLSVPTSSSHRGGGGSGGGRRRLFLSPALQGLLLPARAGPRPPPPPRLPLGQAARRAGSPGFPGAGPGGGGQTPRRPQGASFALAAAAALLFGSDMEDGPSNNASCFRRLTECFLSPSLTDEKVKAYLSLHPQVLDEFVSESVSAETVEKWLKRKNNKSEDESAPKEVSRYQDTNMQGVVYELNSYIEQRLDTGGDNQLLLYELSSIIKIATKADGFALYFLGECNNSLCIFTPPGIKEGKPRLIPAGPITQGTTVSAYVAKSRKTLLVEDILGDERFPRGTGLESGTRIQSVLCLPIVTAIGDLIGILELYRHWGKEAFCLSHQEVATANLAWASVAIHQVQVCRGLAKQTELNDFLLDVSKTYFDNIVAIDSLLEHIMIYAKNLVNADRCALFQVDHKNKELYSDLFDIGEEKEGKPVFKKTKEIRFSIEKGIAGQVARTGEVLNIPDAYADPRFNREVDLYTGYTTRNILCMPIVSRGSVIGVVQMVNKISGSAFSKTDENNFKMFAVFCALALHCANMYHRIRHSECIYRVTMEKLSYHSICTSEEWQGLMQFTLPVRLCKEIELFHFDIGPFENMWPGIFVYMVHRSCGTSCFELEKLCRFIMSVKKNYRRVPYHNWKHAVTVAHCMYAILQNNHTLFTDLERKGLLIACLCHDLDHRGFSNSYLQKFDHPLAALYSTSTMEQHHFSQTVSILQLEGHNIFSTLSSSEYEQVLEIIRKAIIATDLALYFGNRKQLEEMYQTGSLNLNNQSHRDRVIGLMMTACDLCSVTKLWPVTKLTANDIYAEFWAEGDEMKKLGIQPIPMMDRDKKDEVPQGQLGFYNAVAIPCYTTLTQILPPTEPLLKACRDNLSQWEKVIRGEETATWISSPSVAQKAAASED

Row | Structure (SMILES) | AC50
1 | O=C(/C=C/c1ccc(O)cc1)CC(=O)/C=C/c1ccc(O)cc1 | 295 nM (active)
